Source: PubChem
Only some compounds are listed: those with a hit (about 6.5% of all), similar ones and a draw of the others.
Marburg entry inh: inhibitors of Marburg virus binding or cell entry. Marburg virus pseudotyped entry inhibition, cell reporter. Potency, µM (highest dose often 37.8 µM), for inactives: top-dose activity change, negative = inhibition, usual class: inhibitors. 300,000 tested, 1.8% active. AID 540276; calls by dose curve; tested in HEK293 cells; also: potency is read from the fitted curve at half-maximal effect
FMDV inh: foot and mouth disease virus antiviral activity. FMDV antiviral cell-based qHTS. Potency, µM (highest dose often 57.9 µM), for the others: top-dose activity change, negative = inhibition, hits mostly inhibitors. 410,000 tested, 1.2% active. AID 1159524; calls by dose curve; tested in HEK293T cells; also: read-out not given here; potency is read from the fitted curve at half-maximal effect; nearly all actives have a fitted effect of over 45% in size
Vaccinia mCherry: vaccinia inhibition (mCherry reporter). Vaccinia virus mCherry reporter infection, fluorescence. 310,000 tested, 0.63% active. Potency, µM (doses to about 36.5 µM), for inactives: at the top dose activity change, negative = inhibition, usual class: inhibitors; calls by dose curve; tested in A549 cells; also: potency is read from the fitted curve at half-maximal effect; nearly all actives have a fitted effect of over 35% in size
Vaccinia Venus: inhibitors of vaccinia virus (Venus reporter); Potency, µM (highest dose often 36.5 µM), inactives show at the highest dose activity change, negative = inhibition, most hits filed as inhibitors; 330,000 tested, 0.46% active; AID 720580; Vaccinia virus Venus reporter expression, fluorescence; calls by dose curve; tested in A549 cells; also: potency is read from the fitted curve at half-maximal effect; nearly all actives have a fitted effect of over 30% in size
HCMV antiviral: blocks human cytomegalovirus replication; HFF cells, HCMV-luciferase reporter, 72 h; hits give low values; activity change, negative = inhibition, % at 57.5 µM; 410,000 tested, 4.5% active; in the data active = activity change below about -60%; inconclusive = no clear call, values can overlap the other calls; inactive = above about -39%
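Screen run at 2 compound doses on HFFs infected with reporter HCMV, MOI 1 PFU/cell. Luciferase activity from cell lysates at 72 h post infection gave inhibition relative to buffer-only and Salinomycin wells.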
Lassa entry inh: Lassa virus entry inhibition; Lassa virus pseudotype entry inhibition, cell reporter; Potency, µM (doses to about 37.9 µM), without a hit: at the highest dose activity change, negative = inhibition, most hits filed as inhibitors; 300,000 tested, 1.2% active; calls by dose curve; tested in HEK293 cells; also: potency is read from the fitted curve at half-maximal effect; nearly all actives have a fitted effect of over 50% in size
Active calls of the source: *; i = inactive; ? = inconclusive; / = no result given; + = active, no number; [ ] = remark or other dose. % is scaled to controls: 0 for no effect and ±100 for the full control effect.

SMILES	Marburg entry inh	FMDV inh	Vaccinia mCherry	Vaccinia Venus	HCMV antiviral	Lassa entry inh
Cc1sc(NC(=S)NC(=O)c2ccc(C(C)(C)C)cc2)c(C#N)c1C	8.2µM*	?	/	/	?	?
CCC1C(=O)NCCN1Cc1ccc2c(c1)CN(Cc1ccc(F)c(OC)c1)CCO2 (stereo not given)	/	-17%	-8%	5%	/	/
COc1ccc(N/C=C2\C(=O)CCc3c2oc2cc(Cl)c(O)c(Cl)c32)cc1	/	-24%	/	/	-62*	/
CC(C)C1C(=O)Nc2ccc(S(=O)(=O)NCc3ccc(Cl)cc3)cc21 (stereo not given)	/	?	-15%	-14%	-23	-2%[46.1 µM]
Cc1ccc(C(=O)c2cn(Cc3ccccc3C)c3nc(C)ccc3c2=O)cc1	?	-19%	-17%	-12%	?	?
Cc1cccc(CN2CCN(C(=O)CCl)CC2)c1	?	35µM*	i	-9%	-34	?
O=C(C[N+]1(CCc2ccccc2)CCOCC1)c1ccccc1	/	/	-21%	-8%	/	/
C=C1C(=O)[C@]23C[C@H]1CCC2[C@@]1(C)C(C[C@@H]3O)[C@](C)(C(=O)O)C[C@H](O)[C@@H]1O (stereo not given in full)	/	-11%	13%	1%	-14	/
CCC1CCc2sc(C(=O)N(C)CC(=O)Nc3ccc(N4CCOCC4)cc3)cc2C1 (stereo not given)	-1%	-14%	?	?	-15	0%
O=C(Nc1cccc(Cl)c1)N1CCN2C(=O)c3ccccc3C12c1ccccc1 (stereo not given)	?	?	?	?	26	-21%
O=C(COc1ccc2ccccc2c1)Nc1ccncc1	-4%[46.1 µM]	-13%	?	-21%	-100*	-1%
COc1cccc(-n2c(SCC(=O)Nc3ccc4c(c3)CCC4)nc3ccccc3c2=O)c1	?	-15%	i	-13%	-70*	?
COc1ccc(OC)c2sc(N(Cc3cccnc3)C(=O)c3ccco3)nc12	/	-22%	-19%	-8%	+	13%[46.1 µM]
COc1ccc(NC(=O)CCC2CCCCC2)cc1S(=O)(=O)N1CCCCC1	?	-12%	?	-25%	-82*	?
Cc1ccc(C2=NN(CC(=O)NCCc3ccc(Cl)cc3)C(=O)CC2)cc1	/	0%	-9%	-11%	-10	8%[46.1 µM]
NC(=S)NN=C1CCC(C2CCCCC2)CC1 (stereo not given)	?	-18%	-27%	-7%	-80*	-20%[46.1 µM]
Cc1oc(-c2ccc(C(=O)NCc3ccc(Cl)cc3)cc2)nc1CS(=O)(=O)c1ccccc1	/	-26%	-5%	-29%	-69*	-17%[46.1 µM]
COc1ccc(-c2nc3ccc(Br)cn3c2Cc2ccccc2)cc1OC	/	-3%	i	-14%	-65*	/
O=C(COc1ccc(S(=O)(=O)NC2CCCCC2)cc1)Nc1ccc(C(F)(F)F)cc1	-11%[46.1 µM]	0%	-21%	-15%	-4	-11%[46.1 µM]
COc1ccc(CCn2c(C)cc(C(=O)CSc3nnnn3-c3ccccc3)c2C)cc1	?	-14%	/	/	-70*	13%
CN(C)c1ccc(CN(C(=O)C2COc3ccccc3O2)C2CCS(=O)(=O)C2)cc1 (stereo not given)	-12%	10%	-5%	2%	-21	32%[14.3 µM]
COc1ccccc1CNC(=O)c1ccc(N2CCCC2)c(NC(=O)NCCC(C)C)c1	/	16%	-10%	-9%	2	5%[46.1 µM]
COc1ccc(C2Nc3ccccc3C(=O)N2Cc2ccccc2)cc1COc1ccccc1F (stereo not given)	/	/	19%	-14%	/	/
O=C(NCCN1CCOCC1)c1cnn(-c2nccc(-c3ccccc3C(F)(F)F)n2)c1C1CC1	/	-1%	-8%	-8%	/	/
O=C(NCC1CC1)Nc1cccc(Cl)c1	/	33%	/	/	25	/
SMILES	Marburg entry inh	FMDV inh	Vaccinia mCherry	Vaccinia Venus	HCMV antiviral	Lassa entry inh
Cc1ccc(C(=O)Nc2cccc(-c3nc(CNC(=O)c4cccc(C)c4C)c(C)o3)c2)s1	/	-25%	?	-24%	/	/
Cc1cc(C)cc(C(=O)Nc2c3c(nn2-c2ccccc2C)CS(=O)(=O)C3)c1	/	-3%	-13%	-7%	-10	13%[46.1 µM]
c1ccc(-n2nnnc2NCCc2c[nH]c3ccccc23)cc1	-5%	54%	/	/	1	-18%
CC1Cc2ccccc2C[N+]1(C)CC(=O)c1cccc([N+](=O)[O-])c1 (stereo not given)	/	/	0%	-11%	/	/
C=CCn1c(C)cc(C(=O)CSc2nc3ccccc3o2)c1C	13µM*	-20%	/	/	?	-25%
Cc1ccccc1Cn1cc(NS(=O)(=O)c2cn(C)nc2C)cn1	/	-15%	/	/	-60*	/
Cc1ccc(OCC(=O)Nc2ccc(C)c(S(=O)(=O)N3CCCCC3)c2)c([N+](=O)[O-])n1	1.1µM*	?	?	-26%	-19	?
CCN1CCN(c2cc(C)c3cc(NC(=O)c4ccncc4)ccc3n2)CC1	/	-18%	-25%	-24%	14	/
CN(C)c1cc[n+](CC(=O)Nc2ccc(Cl)c([N+](=O)[O-])c2)cc1	?	-5%	?	-8%	-96*	-10%[46.1 µM]
O=c1c2ccccc2sn1-c1cccc(Cl)c1	/	2%	-9%	-27%	-28	/
CCN(CC)CCCN(C(=O)c1ccc(OC)cc1)c1nc(-c2ccc(OC)cc2)cs1	?	4%	-13%	-24%	-63*	?
Oc1ccccc1CNc1ccc(Br)cn1	?	0%	/	14µM*	-105*	?
COc1ccc(C)cc1NC(=O)Cn1c(=O)oc2cc(S(=O)(=O)NCc3ccccc3)ccc21	/	14%	-16%	-10%	+	18%[46.1 µM]
Cc1c(C(=O)N2CCCCC2)sc2ncnc(NCCN(C)C)c12	/	10%	-6%	0%	/	/
O=C(Nc1cc(S(=O)(=O)N2CCOCC2)ccc1N1CCOCC1)c1ccc([N+](=O)[O-])s1	/	-20%	/	/	?	/
COc1ccc(OC)c(CNC(=O)c2cc(S(=O)(=O)N3CCC(C)CC3)cn2C)c1	/	?	-15%	-16%	-3	3%[46.1 µM]
